Compounds without any hit were thinned out: in the full panel of roughly 83,000, 20% have a hit.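 Plates (96-well) were seeded with cells, treated with compound at one concentration, and incubated for 48 hours before percent growth was determined.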 Values without a mark were called inactive. Calls of active or inactive are those of the source. How the source made its calls: active means growth percent below 10; inactive means the rest.
Assays:
Experiment in all cases: NCI-60 one-dose screen, 48 h (100 = growth as untreated, 0 = no growth, -100 = all killed)
Conditions in all cases: 10 µM unless noted
[1] = system: DU-145 prostate
[2] = system: K-562 leukemia
[3] = system: MALME-3M melanoma
[4] = system: MDA-MB-231 breast
[5] = system: RXF 393 renal
[6] = system: SF-268 CNS
[7] = system: SF-295 CNS
[8] = system: SF-539 CNS
[9] = system: UACC-257 melanoma
[10] = system: M14 melanoma

Structure (SMILES) | growth [1] | growth [2] | growth [3] | growth [4] | growth [5] | growth [6] | growth [7] | growth [8] | growth [9] | growth [10]
C#Cc1cccc(Nc2nc(Cl)nc3cc(NC(=O)CCl)ccc23)c1 | -93.5% (active) | -36.2% (active) | -83.3% (active) | -73% (active) | -94.2% (active) | -52.2% (active) | -86.9% (active) | -96.5% (active) | -53.9% (active) | 
CCOC(=O)C1=CCC(n2cc(F)c(=O)[nH]c2=O)O1 (centres undefined) | 97.6% | 108% | 112% | 115% | 171% | 101% | 114% | 100% | 99.7% | 
Cc1cc(C)n(C(=O)CSc2nc3sc4c(c3c(=O)n2-c2ccccc2)CCCCC4)n1 | 106% | 97.1% | 107% | 108% | 99.9% | 104% | 101% | 105% | 96.7% | 
COC(=O)c1ccc(-n2cc(CCCOS(=O)(=O)c3ccc(F)cc3)nn2)cc1 | 107% | 95.5% | 98.6% | 106% | 105% | 98.6% | 102% | 96.7% | 97.2% | 
COC(=O)c1nc(-c2ccccc2)oc1S(=O)(=O)NCC(c1ccc(Cl)cc1)N1CCCCC1 (centres undefined) | 97.9% | 9.15% (active) | 99.1% | 72.2% | 82.7% | 82.5% | 102% | 88.1% | 88% | 
COc1ccc(C(=O)/C=C/c2ccc(Cl)cc2)cc1S(N)(=O)=O | 90.8% | 3.05% (active) | 90.1% | 65.8% | 97.4% | 91.7% | 98.3% | 17.7% | 87.1% | 
O=C(/C=C/C12c3ccccc3C(c3ccccc31)C1C(=O)NC(=O)C12)c1cccs1 (centres undefined) | 13.5% | 16.8% | 75.6% | 51.6% | 28.1% | 32.9% | 52.5% | 53.9% | 45.7% | 
Cc1cc2c(c(C)n1)CN(C(=O)Nc1nc(-c3cncs3)ccc1N)C2 | 107% | 101% | 96.7% | 113% | 111% | 101% | 99.5% | 86.5% | 103% | 
CCOC(=O)C1=C(C)N(C)C(=O)N(C)C1c1ccccc1 (centres undefined) | 107% | 82.2% | 87.2% | 97.3% | 105% | 108% | 90.6% | 91.4% | 92.5% | 
CCN(CC)CCCC(Nc1c2ccc(Cl)cc2nc2ccc(OC)cc12)c1ccncc1 (centres undefined) | 70.6% | 32.6% | 76.7% | 59.3% | 65.4% | 77.8% | 89.9% | 62.9% | 114% | 
CCCCCCCCNC(=O)[C@@H](N)CSCOC(C)=O | 87.6% | 71.8% | 114% | 91.9% | 124% | -31.5% (active) | 102% | 79.9% | 110% | 34.2%
Cn1cc(-c2csc(-c3cn(CCO)c4ccc(F)cc34)n2)c2cccnc21 | 95.4% | 18.1% | 72.8% | 57.9% | 69.7% | 77.6% | 52.3% | 69.9% | 77.4% | 35.7%
CCN1CCN(c2nc(NNC(=O)c3ccc(OC)cc3)nc(N3CCN(C(c4ccccc4)c4ccccc4)CC3)n2)CC1 | 72.2% | 14% | -63.7% (active) | 82.9% | 55.7% | 81.8% | 71.3% | 73.2% | 10.3% | -40.5% (active)
CCOC(=O)/C=C1\S/C(=N\Nc2cc(=O)[nH]c3ccc(OC)cc23)N(c2ccccc2)C1=O | 98.6% | 86.5% | 101% | 107% | 111% | 101% | 102% | 97.4% | 102% | 99.9%
CO[C@H]1/C=C/O[C@@]2(C)Oc3c(C)c(O)c4c(O)c(c5c(nc6cc(C)ccn65)c4c3C2=O)NC(=O)/C(C)=C\C=C\[C@H](C)[C@H](O)[C@@H](C)C(O)[C@@H](C)[C@H](OC(C)=O)[C@@H]1C (some centres undefined) | 114% | 95.3% | 93.4% | 104% | 111% | 102% | 102% | 105% | 106% | 94.4%
Cc1ccc2c(n1)C[C@H](C(C)(C)O)CC[C@H]2C | 107% | 101% | 94.4% | 97.1% | 114% | 101% | 93.4% | 100% | 104% | 104%
N#C/C(=N\Nc1ccccc1)C(=O)Nc1cc(-c2ccccc2)nn1-c1ccccc1 | 51.5% | 25.9% | 4.67% (active) | 26.1% | 36.9% | 22.9% | 11.4% | 40.4% | 12.3% | 33.7%
CN(C)c1ccc(/C=C/C2=[N+](C)c3ccccc3C2(C)C)cc1 | 25.3% | 14.2% | -6.64% (active) | 3.11% (active) | 39.9% | 20.9% | 0.915% (active) | 16.9% | 12.6% | 18.4%
O=C(/C=C/c1ccc(Cl)cc1)c1ccc(-n2cc(CN3CCN(c4cc5c(cc4F)c(=O)c(C(=O)O)cn5C4CC4)CC3)nn2)cc1 | 90.8% | 67.5% | 84.8% | 88.1% | 75% | 77.3% | 90.7% | 92.8% | 91.7% | 88.7%
COc1ccccc1NC(=O)n1c(=O)cc(C)c2ccc(O)cc21 | 113% | 117% | 106% | 106% | 94.8% | 106% | 101% | 106% | 111% | 113%
O=C(CSc1nc(-c2ccccc2)cn1-c1ccc(Cl)cc1)c1ccc([N+](=O)[O-])cc1 | 93.2% | 76.7% | 103% | 81.8% | 71.2% | -86.7% (active) | 95.4% | 92.4% | 97.9% | 82%
C#Cc1ccc(NC(=O)Cc2ccc(/C=C/C(=O)c3nccn3C)cc2)cc1 | 12.6% | 18.2% | 95.7% | 54.4% | 21.8% | 38% | 77% | 26.3% | 103% | 
CCCCCCCC/C=C\CCCCCCCCOc1ccc(CC(=O)NCC[N+]2(C)CCCC2)cc1 | 78.4% | 41.6% | 66% | 59.8% | -45.3% (active) | 62.8% | 74.8% | 65.4% | 77.3% | 71.4%
C[C@@H]1N=C(c2ccc(Cl)cc2Cl)Nc2nc3ccccn3c2C1=O | 64.8% | 23.6% | 43.7% | 64.6% | 80.2% | 58.9% | 14.5% | 53% | 52.4% | 31.1%
Cn1ncc(CC(=O)O)c1-n1nnc2cc(Cl)ccc2c1=O | 109% | 98.4% | 93.9% | 94.5% | 114% | 103% | 91.7% | 96.7% | 100% | 100%
CC1(C)CC[C@]2(CO)CC[C@]3(C)C(=CC[C@@H]4[C@@]5(C)CCNCC(C)(C)[C@@H]5CC[C@]43C)[C@@H]2C1 | 81.5% | 7.94% (active) | 63.1% | 73.7% | 61.6% | 105% | 97.6% | 85.8% | 9.86% (active) | -2.42% (active)
Cc1nc2ccccc2c(/C=C/c2ccc(Cl)cc2)c1C(=O)/C=C/c1ccccc1 | 9.75% (active) | 6.19% (active) | -20.4% (active) | 9.11% (active) | -41.8% (active) | 51.3% | 10.7% | -48.8% (active) | -3.79% (active) | -0.144% (active)

From PubChem BioAssay (NCI)
